Laboratory results from ChEMBL document CHEMBL3988442, “University of Dundee, Small-Polar-MMV Screening Library” (2021).
Screen size: about 66,000 compounds; about 960 (1.5%) showed an effect of 50% or more. Shown is part of a subset that was picked to be rich in strong results.

System: Trypanosoma brucei
Assay: Trypanosoma brucei 72 hour study
Format: functional, organism-based
Set-up: scale not given: in the data most compounds retested in dose-response had high values

SMILES | Percent Effect (30 µM, 30.03 µM) | Percent Effect (30.3 µM, […])
COCCNC(=O)c1cc2c(c3ccccc3n2C)n1C(=O)N(C)C | 28.71% | –
CCCNC(=O)C1CCN(CC(O)c2ccc(C(F)(F)F)cc2)CC1 (stereo not drawn) | – | 11.33%
OC1(CN2CCC(Oc3cccc(C(F)(F)F)c3)CC2)CNCCOC1 (stereo not drawn) | -13.41% | –
Cc1c(-c2cc(C(F)(F)F)nc(N3CCC(N)CC3)n2)cnn1C | – | 47.45%
Cc1nn(-c2ccccc2)c(C)c1CC(=O)NC1CC(=O)N(C)C1 (stereo not drawn) | -14.36% | –
CC1=C[C@@H](CN2CCCC2)[C@H](C(C)C)C[C@H]1Cc1nnc(C)o1 | 17.59% | –
Cl.O=C(c1ccccc1F)N1CC2(CCNCC2)c2cc(Cl)ccc21 | – | -26.55%
CN(C)S(=O)(=O)c1ccc(-c2nc(C#N)c(NC3CC3)o2)o1 | -26.91% | –
COC1CCN(C(=O)Cc2csc(-c3ncccn3)n2)CC1 | 9.896% | –
CN(C)S(=O)(=O)c1ccc(-c2nc(C#N)c(NC3CCCCC3)o2)o1 | -26.33% | –
Cc1cccc2c1cnn2CCCNC(=O)C1CC1 | – | -16.1%
CN(C)c1ccc(CNC2=NCCCN2)cc1.I | – | 99.22%
CN1C(=O)CC[C@]12CC[C@@H](NCc1ccsc1)CC2.O=C(O)C(F)(F)F | – | 8.729%
Cc1nc(C2(O)CCCNCC2)sc1CCOc1ccc(F)cc1.Cl (stereo not drawn) | – | 73.77%
Cn1ncc2c(N3CCN4CCCCC4C3)nc(C3CCCC3)nc21 (stereo not drawn) | -37.34% | –
O=C(C1CCC1)N1C[C@@H]2CC[C@H](C1)N(S(=O)(=O)c1cccnc1)C2 | -15.99% | –
CN(CC(=O)NCC(F)(F)F)C(=O)c1ccc(C(=O)OC(C)(C)C)cc1 | 14.69% | –
CCCN(C(=O)c1cccnc1)c1nc2c(s1)CCc1c-2cnn1C | – | 48.91%
O=C(NCC1CCOC1)N1CCN(Cc2ccc3c(c2)CCO3)CC1 (stereo not drawn) | 54.6% | –
O=C(O)C(F)(F)F.O=C([C@@H]1CCO[C@@H]2CCN(CC3CCOCC3)C[C@H]21)N1CCCO1 | -11.19% | –
Cc1nc(CN2CCO[C@H]3[C@H](OCC(=O)N(C)C)CC[C@@H]32)cs1.O=C(O)C(F)(F)F | -32.64% | –
CC(C)C(=O)NC1CC2(CCN(CC(=O)N(C)C)CC2)c2ccccc21.O=C(O)C(F)(F)F (stereo not drawn) | – | -88.42%
O=C1CC2(CCN(Cc3ccoc3)CC2)CN1Cc1cc(F)cc(F)c1 | -15.51% | –
Cc1ccc(-c2cc(-c3c(C)nn(CCO)c3C)c(C#N)c(N)n2)cc1 | – | 33.48%

SMILES | Percent Effect (30 µM, 30.03 µM) | Percent Effect (30.3 µM, […])
CN(Cc1cccnc1)C1CC2(CCN(c3ccccn3)CC2)C1.O=C(O)C(F)(F)F.O=C(O)C(F)(F)F.O=C(O)C(F)(F)F | 54.5% | –
CSc1ccc(-c2nc(CN3CCNCC3C)c(C)o2)cc1 (stereo not drawn) | – | 65.66%
CCn1c(CN2CCC(O)(c3ccc4c(c3)OCO4)CC2)cnc1SC.O=C(O)CC(O)(CC(=O)O)C(=O)O | – | -5.268%
Cc1cnc(N2CCC3(CCN(CC4CCCC4)C3=O)CC2)nc1.O=C(O)C(F)(F)F | – | -22.16%
c1ccc(-c2n[nH]c(CCNc3nnc(C4CCC4)o3)n2)cc1 | – | 99.86%
C1CCCN(C2CCCN(Cc3noc(C4CC4)n3)C2)CC1 (stereo not drawn) | – | 49.07%
COc1ccccc1CC1CCCN(CCC#N)C1 (stereo not drawn) | -5.815% | –
Cc1cccc(CN2C[C@@H]3CN(C(=O)c4ccco4)C[C@@H]3C2=O)n1.O=C(O)C(F)(F)F | – | -11.66%
Cn1nc(C(=O)N2CCOCC2)cc1C(=O)Nc1c(Cl)cccc1Cl | -27.89% | –
Cc1nnc(CN2CCCC(CCc3ccccc3C(F)(F)F)C2)o1 (stereo not drawn) | – | 32.35%
O=C(O)c1cc(-c2ccn(CC3CC3)n2)n2ccccc12 | – | -1.96%
CN1CCCC[C@@H]2[C@H]1[C@@H](c1ccccc1)CCN2C(=O)c1ccncc1 | – | 2.626%
O=C(O)C(F)(F)F.O=C(c1ccnnc1)N1C[C@H](Oc2ccccn2)[C@H]2OCCC[C@H]21 | – | -55.97%
COc1ccc(Cn2c(C3CCNCC3)cc3cccnc32)cc1.Cl | – | 99.58%
CO[C@H]1CCN(c2nnc(C)s2)C[C@@H]1Cc1cccc(C)c1.O=C(O)C(F)(F)F | – | 100.1%
COCCNC(=O)[C@H]1C[C@@H]2CCN(c3ncccn3)C[C@H]2O1.O=C(O)C(F)(F)F | – | -89.35%
COCCNC(=O)[C@H]1C[C@@H]2CCN(c3nncs3)C[C@H]2O1.O=C(O)C(F)(F)F | 50.75% | –
O=C(Nc1ccc(-c2cnc(NCCO)nc2)cc1)[C@@H]1CCCCN1 | – | 53.19%
CC(C)Oc1ncc(C(=O)N2CCC(CC(N)=O)CC2)cc1Cl | – | -51.28%
CN(C)CCN1CCCC12CCN(Cc1nccn1C)CC2.O=C(O)C(F)(F)F.O=C(O)C(F)(F)F.O=C(O)C(F)(F)F | – | -91.45%
O=C(Nc1ccncc1)NC1CCN(c2ccccc2OC(F)F)C1 (stereo not drawn) | 57.33% | –
O=C(O)C(F)(F)F.O=C1COC2(CCN(CC3CC3)CC2)CN1c1ccsc1 | – | -336%
Cn1c(CCN2CCN(CCc3ccccc3)CC2)nc2ccccc21 | -13.15% | –
Cc1ccc(C(=O)N2CC(=O)N(Cc3cccs3)CC(O)C2)cc1 (stereo not drawn) | – | 2.037%
